SW480 rerep: induces DNA re-replication in SW480 colon adenocarcinoma cells; hit rate 1.8% among 340,000; SW480 DNA re-replication, Hoechst DNA content imaging, 48 h; AID 624297; Potency, µM (top dose mostly 46.1 µM), for the others: at the top dose re-replication activation, usual class: activators; further: potency means the concentration at half of the fitted maximal effect; % of control where 0% means no effect; nearly all actives have a fitted effect of over 55% in size
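Cells (250 per well) received 23 nL compound or DMSO by pin tool and were kept 48 hr at 37 C, 5% CO2. Nuclei were then stained with Hoechst for 40 min and scanned for DNA content.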
Vif-A3G inh: blocks the Vif interaction with human APOBEC3G | Q9HC16 | HeLa A3G-eYFP + Vif (tagged APOBEC3G with the HIV-1 protein that degrades it), YFP fluorescence, overnight | Potency, µM (series often up to 46.1 µM), without a hit: at the top dose activity, negative = active, actives largely listed as inhibitors | hit rate 0.076% among 410,000 | AID 602310; further: potency means the concentration at half of the fitted maximal effect; on the % scale 0 is the no-effect control and ±100 the full control effect; nearly all actives have a fitted effect of over 60% in size
Target sequence (Q9HC16 whole entry, looked up): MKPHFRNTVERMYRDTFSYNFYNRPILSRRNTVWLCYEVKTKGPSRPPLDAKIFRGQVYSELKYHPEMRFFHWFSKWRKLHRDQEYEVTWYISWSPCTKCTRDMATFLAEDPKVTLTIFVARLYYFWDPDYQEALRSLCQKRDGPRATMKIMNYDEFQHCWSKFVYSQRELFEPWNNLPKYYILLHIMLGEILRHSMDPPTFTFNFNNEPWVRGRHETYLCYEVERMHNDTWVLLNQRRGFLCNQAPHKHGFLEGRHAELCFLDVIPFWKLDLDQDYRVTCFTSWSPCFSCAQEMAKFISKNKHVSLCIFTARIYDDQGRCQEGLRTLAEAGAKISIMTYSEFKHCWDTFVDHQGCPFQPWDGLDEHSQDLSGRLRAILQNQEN
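Read-out is eYFP fluorescence (Ex 488/Em 500-530) from Vif-expressing HeLa A3G-eYFP cells; more signal means A3G escaped Vif-mediated degradation. Cells plated overnight, compound pinned in, incubated overnight at 37 deg C.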
Vif-A3F inh: blocks the Vif interaction with APOBEC3F; HeLa A3F-eYFP + Vif (tagged APOBEC3F with the HIV-1 protein that degrades it), YFP fluorescence increase; Potency, µM (doses to about 46.1 µM), for the others: at the highest dose activity, negative = active; hit rate 0.2% among 390,000; AID 602313; further: potency means the concentration at half of the fitted maximal effect; % of control where 0% means no effect; nearly all actives have a fitted effect of over 65% in size
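HeLa cells stably expressing Vif plus C-terminally eYFP-tagged A3F were seeded, incubated overnight at 37 deg C, dosed with compound, incubated overnight again at 37 deg C. Yellow fluorescence (Ex 488/Em 500-530) reported blocked Vif-mediated A3F-eYFP degradation.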
MCF10A rerep: DNA re-replication induction in MCF 10a cells | MCF 10A DNA re-replication, Hoechst nuclear intensity, 48 h | Potency, µM (highest dose often 46.1 µM), inactives show top-dose activity, positive = re-replication, most hits filed as activators | hit rate 2.9% among 350,000; further: potency means the concentration at half of the fitted maximal effect; % of control where 0% means no effect; nearly all actives have a fitted effect of over 50% in size
IL-1B inflam inh: inflammasome signaling inhibition, IL-1 beta readout; THP-1 LPS/ATP IL-1B secretion, AlphaLISA, 16 h; hits give low values; activity change, % at 57.5 µM; hit rate 4.7% among 360,000; AID 743279; in the data active means activity change below about -50%; inconclusive means mostly about -30% to -49%; further: on the % scale 0 is the no-effect control and ±100 the full control effect
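THP-1 cells pretreated 1 hr with compounds (up to 57.5 uM final), then stimulated with LPS (250 ng/mL final) plus ATP (1.25 mM final); secreted IL-1B measured by AlphaLISA after 16 hr, decreased signal indicating inhibition.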
Giardia killer: Giardia lamblia killing. Giardia lamblia trophozoite viability. activity change, % at 7.66 µM, hits read low. hit rate 0.15% among 340,000. AID 540267; in the data active means activity change below about -80%; inconclusive means between about -30% and that limit;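 further: parasites exposed to compound for two days anaerobically before the ATP read; on the % scale 0 is the no-effect control and ±100 the full control effect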
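Giardia trophozoites, 100 cells per well, were exposed to compounds for 48 hrs at 37 deg C under anaerobic conditions; viability was then read as ATP content by bioluminescence after 15-30 min at room temperature.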
* hit, by the source's call; ? = inconclusive; . = no result shown; [ ] = dose if it differs, or a comment. Shown are actives, neighbours in structure and some others; about 6.9% of the full set was active somewhere. Unless noted, the call rests on the fitted dose curve; in most records, active means well fitted curve in the direction sought with a large enough effect; inconclusive means small, poorly fitted or top-dose-only effect, or another doubt; inactive means no such curve, though single readings can be large; an effect the other way counts as inactive or inconclusive.

SMILES	SW480 rerep	Vif-A3G inh	Vif-A3F inh	MCF10A rerep	IL-1B inflam inh	Giardia killer
N#CC1(NC(=O)Cn2ncc(Cl)c(Cl)c2=O)CCCCC1	-52.8%	?	?	4.47µM*	-102.6*	-9.0
CCN1C(Br)=CCc2ccccc21	.	1.8%	.	.	.	.
CCCN1Cc2cccc(C(=O)Nc3ccc(CN4CCCC4)cc3)c2C1=O	?	2.7%	-3.2%	?	-56.0*	30.4
CCOC(=O)c1[nH]c(C)c(C(=O)N2CCc3c([nH]c4ccccc34)C2c2ccccn2)c1C (centres undefined)	2.6%	-15.8%	-12.9%	-1.3%	-51.7*	-15.8
COc1ccc(-c2nc3c4ccccc4ccn3c2Cc2ccsc2)cc1OC	.	8.91µM*	.	.	-17.6	.
CC(C)n1c(CN(C)c2ccccc2)nc2ccccc21	1.2%	2.2%	4.5%	?	-8.2	11.9
O=C(CCOc1ccccc1)N(Cc1cccnc1)c1nc2ccc(F)cc2s1	.	4.7%	-0.9%	.	.	.
Cc1ccc(CNC(=O)c2ccc(CSCc3ccccc3Cl)o2)cc1	.	1.5%	0.4%	.	.	.
CCC(CC)C1C(C#N)=C(N)Oc2n[nH]c(C)c21 (centres undefined)	20.6µM*	-12.2%	-4.8%	?	-87.9*	-3.7
CC(OC(=O)c1ccc2c(c1)NC(=O)CS2)C(=O)c1ccc(F)cc1 (centres undefined)	2.4%	-5.2%	-9.4%	3.6%	-55.5*	4.8
Cc1onc(-c2ccccc2)c1C(=O)Nc1sc2c(c1C(N)=O)CCC2	6.9%	-21.2%	-1.4%	3.8%	-50.2*	-4.2
CCOC(=O)C1(Cc2ccc(Cl)cc2)CCN(C(C)Cc2ccc(O)c(OC)c2)CC1 (centres undefined)	?	3.8%	-2.6%	?	-50.8*	1.5
CCc1ccc2[nH]c(=O)c(CN(CCN(CC)CC)C(=O)NC3CCCCC3)cc2c1	14.3%	0.2%	-6.2%	?	-55.8*	3.1
NC(=O)c1c(NC(=O)c2ccccc2Cl)sc2c1CCC2	-8.7%	-8.0%	6.1%	15.7%	-15.1	-29.1
CCS(=O)(=O)N1N=C(c2cccc(NS(C)(=O)=O)c2)CC1c1ccc(C)cc1 (centres undefined)	3.0%	?	11.2µM*	0.7%	16.5	2.8
COc1cc(OC)c(NS(=O)(=O)c2cc3c(cc2C)N(C(C)=O)CCO3)cc1Cl	.	-3.2%	3.8%	.	.	.
CC1CCC(C(C)C)C(OC(=O)Cn2c(-c3ccc(Cl)cc3)[n+](C)c3ccccc32)C1 (centres undefined)	?	-10.0%	1.6%	?	-90.7*	5.3
Cc1cc(C)c2nccc(C)c2c1	.	4.0%	.	.	.	.
CN(c1ccccc1)c1nc(C#N)nc(N2CCOCC2)n1	.	-1.4%	.	.	.	4.3
O=c1c(Cl)c(Cl)cnn1Cc1ccccc1Cl	?	?	0.7%	5.8µM*	-99.8*	3.5
CCCn1c2ccccc2c2cnn(CC(=O)NCCN(CC)CC)c(=O)c21	6.8%	0.3%	2.4%	?	-91.5*	52.6
Clc1ccc2nc[nH]c2c1	.	-12.0%	.	.	.	.
N#Cc1c(N2CCOCC2)nc(-c2ccco2)c2c1CCCC2	?	4.3%	-2.9%	?	-77.6*	17.8
CC(=O)OC1(C(C)=O)CCC2C3CC(C(F)(F)F)C4=CC(=O)CCC4(C)C3CCC21C (centres undefined)	?	0.1%	-5.4%	158.9%	-94.4*	-11.1
N#C/C(=C\c1cccnc1)c1nc2c(s1)CCCC2	4.5%	0.5%	4.6%	15.2%	15.6	-4.6
SMILES	SW480 rerep	Vif-A3G inh	Vif-A3F inh	MCF10A rerep	IL-1B inflam inh	Giardia killer
CCCn1c(SCC(=O)Nc2nnc(-c3ccccc3)s2)nnc1-c1ccccn1	-0.2%	-2.2%	-10.3%	18.4µM*	33.7	-7.8
Cc1cc(S(=O)(=O)n2ccnc2C(C)C)cc([N+](=O)[O-])c1C	.	1.4%	-3.5%	.	.	.
CN1CCc2nc(NC(=O)COc3ccc4ccccc4c3)sc2C1	?	2.1%	7.0%	13µM*	-7.3	-9.6
CN(C)/C=C/C(=O)c1cccc(C(F)(F)F)c1	4.1%	1.3%	-0.6%	?	-25.4	-15.5
CC1=NN(c2ccccc2)C(=O)/C1=C\C=C1\N(C)c2ccccc2C1(C)C	0.6%	0.0%	-5.1%	?	-13.4	-8.9
O=C(O)c1cccc(N2C(=O)c3ccc(C(=O)c4cccc([N+](=O)[O-])c4)cc3C2=O)c1	-4.9%	-0.1%	3.7%	1.8%	-10.9	11.4
CCC(C)C(NC(=O)OC(C)(C)C)C(=O)NC1COC2CC(n3cc(F)c(=O)[nH]c3=O)OC12 (centres undefined)	.	1.6%	.	.	.	-7.0
CCc1ccc(C(=O)c2cn(CC(=O)NCCc3ccccc3)c3nc(C)ccc3c2=O)cc1	.	-0.8%	1.1%	.	.	.
CCOC(=O)C1CCN(Cc2cn3c(-c4ccc(OC)cc4)nnc3s2)CC1	.	-0.3%	3.7%	.	.	.
CCOc1ccc(N2CC(NC(=O)c3ccc(Cl)cc3)CC2=O)cc1 (centres undefined)	.	-6.5%	9.0%	.	.	.
C[C@@H]1[C@H](O)[C@@H](C)/C=C/C=C/C=C/C=C/C=C/C=C/C=C/[C@H](O[C@@H]2O[C@H](C)[C@@H](O)[C@H](N)[C@@H]2O)C[C@@H]2O[C@](O)(C[C@@H](O)C[C@@H](O)[C@H](O)CC[C@@H](O)C[C@@H](O)CC(=O)O[C@H]1C)C[C@H](O)[C@H]2C(=O)O	5.0%	.	.	5.9%	.	.
CCOC(=O)c1c[nH]c(=S)n(-c2ccccc2)c1=O	-4.0%	-7.7%	-4.1%	5.4%	52.2	-7.5
CNC(=S)Nc1ccc(-c2nc3ccc(C)cc3s2)cc1	?	-10.0%	?	22.4µM*	?	-14.9
O=C(Nc1cc(Oc2ccc(Cl)cc2)cc([N+](=O)[O-])c1)c1ccco1	-0.1%	0.9%	-4.5%	16.4µM*	-7.7	-1.3
O=C(OCc1ccccc1)C1CCCN1C(=O)c1ccccc1[N+](=O)[O-] (centres undefined)	-3.8%	0.4%	2.2%	19.6%	-63.0*	14.8
CC(C)(C)n1ncc2c(=O)n(Cc3c(F)ccc(F)c3Cl)cnc21	.	2.1%	.	.	.	.
O=C1c2ccccc2C(=O)c2c1oc(C(F)(F)F)c2C(=O)c1ccccc1	4.11µM*	-10.9%	2.8%	4.61µM*	-84.4*	4.3
CCc1ccc(C2c3[nH]c4ccccc4c3CCN2C(=O)CN2CCN(CC)CC2)cc1 (centres undefined)	?	1.8%	?	?	-72.3*	9.2

Assay outcomes: PubChem BioAssay, National Center for Advancing Translational Sciences (NCATS)
